This passage reports growth results from PubChem BioAssay (NCI).

Holding throughout (assay): NCI-60 one-dose screen, 48 h (100 = growth as untreated, 0 = no growth, -100 = all killed)
The test system of one assay is HCT-15 colon. The conditions noted are these: 10 µM unless noted.
The subject of the next assay is HT29 colon. The note with it: 10 µM unless noted.
The subject of the next assay is SNB-75 CNS. The note with it: 10 µM unless noted.
The test system of another assay is SNB-19 CNS. The note with it: 10 µM unless noted.
The next assay has as its system U251 CNS. The conditions noted are these: 10 µM unless noted.
A further assay has as its system PC-3 prostate. The note with it: 10 µM unless noted.
For another assay, the system named is SK-MEL-5 melanoma. The note with it: 10 µM unless noted.
For another assay, the system named is UACC-62 melanoma. The note with it: 10 µM unless noted.
For the next assay, the system named is LOX IMVI melanoma. The conditions noted are these: 10 µM unless noted.
A further assay deals with SK-MEL-2 melanoma. The conditions noted are these: 10 µM unless noted.
The next assay has as its system EKVX NSCLC. The note with it: 10 µM.
For a further assay, the system named is SN12C renal. The conditions noted are these: 10 µM unless noted.
For another assay, the system named is UO-31 renal. The note with it: 10 µM unless noted.
A further assay deals with TK-10 renal. The note with it: 10 µM unless noted.
The next assay has as its system ACHN renal. The conditions noted are these: 10 µM unless noted.
The test system of another assay is A498 renal. The note with it: 10 µM unless noted.
For the next assay, the system named is CCRF-CEM leukemia. The note with it: 10 µM.
The next assay has as its system MOLT-4 leukemia. The note with it: 10 µM unless noted.
For another assay, the system named is CAKI-1 renal. The conditions noted are these: 10 µM unless noted.
The next assay relates to SK-MEL-28 melanoma. The note with it: 10 µM unless noted.

Each structure is given as a SMILES string. The panel holds about 83,000 compounds, 20% with a hit somewhere; the sample as a whole holds those more often.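 48-hour exposure, single concentration, 96-well plates; percent growth endpoint where 0 means no net growth. Active: below 10.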 Values without a mark were called inactive. The source made the active and inactive calls.

As for `C=CCSc1nnc(COc2ccc3c(C)c(Cc4ccccc4)c(=O)oc3c2C)o1`, the growth was 104% with HCT-15 colon; 98.3% in the assay on HT29 colon; 89.1% in the assay with SNB-75 CNS; 93.4% in the assay on SNB-19 CNS; 99% with U251 CNS; 93.2% with PC-3 prostate. Moreover, the growth with SK-MEL-5 melanoma was 101%; in the assay on UACC-62 melanoma, 92.4%; with LOX IMVI melanoma, 97.6%; in the assay with SK-MEL-2 melanoma, 95.9%; with EKVX NSCLC, 108%; with SN12C renal, 95.2%. Also, the growth in the assay on UO-31 renal was 80%; with TK-10 renal it was 109%; in the assay on ACHN renal it was 97.5%; with A498 renal, 110%; in the assay on CCRF-CEM leukemia it was 95.1%; in the assay on MOLT-4 leukemia, 96%.
`COc1cc(N)c2nccc(C)c2c1OC`: the growth with HCT-15 colon is 115%; in the assay on HT29 colon, 111%; in the assay on SNB-75 CNS, 103%; in the assay with SNB-19 CNS, 109%; in the assay with U251 CNS, 99.4%; with PC-3 prostate, 108%. Moreover, the growth in the assay with SK-MEL-5 melanoma is 101%; in the assay on UACC-62 melanoma, 93.7%; in the assay on LOX IMVI melanoma it was 96.2%; in the assay with SK-MEL-2 melanoma it was 103%; with EKVX NSCLC it was 92.7%; in the assay with SN12C renal it was 98.8%. For the same molecule, the growth with UO-31 renal was 164%; in the assay with TK-10 renal it was 116%; with ACHN renal, 110%; with CAKI-1 renal, 98.4%; with A498 renal, 93.5%; in the assay with CCRF-CEM leukemia, 101%. In addition, in the assay on MOLT-4 leukemia, the growth is 80.6%.
In the case of `CC(C)CCCCCOC(=O)c1ccccc1SSc1ccccc1C(=O)OCCCCCC(C)C`, the growth was 104% in the assay on HCT-15 colon; 122% with HT29 colon; 87.2% with SNB-75 CNS; 103% in the assay on SNB-19 CNS; 110% in the assay with U251 CNS; 88.6% in the assay with PC-3 prostate. The growth with SK-MEL-5 melanoma was 96.2%; in the assay on UACC-62 melanoma it was 96.2%; in the assay on LOX IMVI melanoma, 100%; in the assay on SK-MEL-28 melanoma it was 114%; in the assay on EKVX NSCLC, 103%; in the assay with SN12C renal, 105%. For the same molecule, the growth with UO-31 renal was 70.5%; with ACHN renal, 103%; in the assay on CAKI-1 renal, 97.3%; in the assay on A498 renal it was 100%; in the assay with CCRF-CEM leukemia, 70.9%; with MOLT-4 leukemia, 72.1%.
Turning to `O=C(Nc1ccc(-n2cc(-c3ccncc3)c(-c3ccc(Cl)c(O)c3)n2)cc1)c1ccc(Cl)c(C(F)(F)F)c1`, the growth was -28% (active) in the assay with HCT-15 colon; -86.3% (active) in the assay on HT29 colon; -48.6% (active) in the assay on SNB-75 CNS; 32.5% in the assay on SNB-19 CNS; -49.1% (active) in the assay with U251 CNS; -19.9% (active) in the assay with PC-3 prostate. Besides, the growth in the assay with SK-MEL-5 melanoma was -97.5% (active); in the assay on UACC-62 melanoma, -3.14% (active); with LOX IMVI melanoma, -5.19% (active); in the assay with SK-MEL-28 melanoma, -38.3% (active); in the assay on EKVX NSCLC, 35.2%; in the assay on SN12C renal it was 66.6%. Further, the growth in the assay with UO-31 renal is -37.3% (active); in the assay with TK-10 renal it was -19.8% (active); in the assay on CAKI-1 renal, -33.5% (active); in the assay on A498 renal, 71.8%; with CCRF-CEM leukemia, 3.34% (active); with MOLT-4 leukemia it was -1.8% (active).
On to `CCCCCCCCc1ccc(CCC(N)(CO)CO)cc1`, for which the growth in the assay with HCT-15 colon was -10% (active); in the assay on HT29 colon, -83.4% (active); with SNB-75 CNS, 57.6%; in the assay with SNB-19 CNS, 52.5%; in the assay on U251 CNS, -85.2% (active); in the assay on PC-3 prostate, 37.1%. Besides, the growth is 90.7% in the assay on SK-MEL-5 melanoma; 86.2% with UACC-62 melanoma; -54% (active) in the assay with LOX IMVI melanoma; 92.8% with SK-MEL-28 melanoma; 54.8% in the assay with EKVX NSCLC; -7.93% (active) in the assay on UO-31 renal. The growth with TK-10 renal was 16.6%; with ACHN renal, -37.2% (active); in the assay on CAKI-1 renal it was 16.1%; in the assay with A498 renal, 90.1%; in the assay on CCRF-CEM leukemia it was -5.69% (active); in the assay with MOLT-4 leukemia, -28.3% (active).
For the molecule `N#Cc1c2cccnc2c2nnc3cc(Cl)c(Cl)cc3n12`, the growth with HCT-15 colon is 1.83% (active); in the assay on HT29 colon, -50.6% (active); in the assay with SNB-75 CNS, -6.13% (active); in the assay with SNB-19 CNS, 63.1%; in the assay with U251 CNS, 26.2%; in the assay with PC-3 prostate, 18.4%. Moreover, the growth with SK-MEL-5 melanoma is 86.1%; with UACC-62 melanoma, 52.5%; in the assay on LOX IMVI melanoma it was 21.9%; with SK-MEL-28 melanoma, 17.6%; with EKVX NSCLC it was 80.8%; with SN12C renal, 75%. The growth in the assay with UO-31 renal is 30.8%; with TK-10 renal it was -31.8% (active); in the assay with ACHN renal, 10.2%; in the assay with CAKI-1 renal it was -3.12% (active); with A498 renal, 80.9%; in the assay on CCRF-CEM leukemia, 29.1%. The growth with MOLT-4 leukemia was 7.72% (active).
In the case of `Oc1ccccc1/C=N/N=C/c1c(O)ccc2ccccc12`, the growth is 70.1% in the assay with HCT-15 colon; 100% in the assay on HT29 colon; 94.2% in the assay on SNB-75 CNS; 99.4% in the assay on SNB-19 CNS; 93.2% in the assay with U251 CNS; 83.8% with PC-3 prostate. Also, the growth with SK-MEL-5 melanoma was 93.1%; with UACC-62 melanoma, 84.4%; with LOX IMVI melanoma, 85.2%; in the assay with SK-MEL-2 melanoma it was 92.4%; in the assay with EKVX NSCLC, 72.1%; with SN12C renal, 85.1%. Also, the growth is 42.9% in the assay on UO-31 renal; 101% in the assay on TK-10 renal; 80% in the assay on ACHN renal; 91.6% in the assay on CAKI-1 renal; 123% in the assay with A498 renal; 7.8% (active) in the assay on CCRF-CEM leukemia. Further, the growth with MOLT-4 leukemia was 57.7%.
As for `O=C(Nc1ccc(Cl)cn1)C1(c2ccccc2)CCCCC1`, the growth in the assay with HCT-15 colon is 112%; in the assay with HT29 colon, 85.6%; in the assay on SNB-75 CNS, 106%; in the assay on SNB-19 CNS, 106%; in the assay with U251 CNS it was 97.5%; in the assay on PC-3 prostate it was 104%. Further, the growth with SK-MEL-5 melanoma was 91.6%; in the assay with UACC-62 melanoma, 94.4%; with LOX IMVI melanoma, 101%; in the assay with SK-MEL-2 melanoma, 116%; in the assay with EKVX NSCLC, 96%; in the assay on SN12C renal, 106%. For the same molecule, the growth with UO-31 renal was 181%; with TK-10 renal, 126%; with ACHN renal, 112%; in the assay on CAKI-1 renal it was 120%; in the assay with A498 renal it was 141%; in the assay with CCRF-CEM leukemia, 14.1%. Further, the growth with MOLT-4 leukemia is 63.3%.
